Source: paper PMC11006913

Assays:
Experiment in all cases: PBM; 200 nM protein, PBS
Conditions in all cases: dsDNA, one strand shown
[1] = target: T1, VENTX (Homo sapiens, UniProt O95231 78-163)
T1 sequence: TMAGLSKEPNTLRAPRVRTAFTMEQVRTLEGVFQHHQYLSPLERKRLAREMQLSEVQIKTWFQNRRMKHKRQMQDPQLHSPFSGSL

[2] = target: PITX2 (Homo sapiens, UniProt Q99697 72-157)
[3] = target: HOXB9 (Homo sapiens, UniProt P17482 171-250, T197M)
[4] = target: HOXC10 (Homo sapiens, UniProt Q9NYD6 254-340, K271E)
[5] = target: HOXC10 (Homo sapiens, UniProt Q9NYD6 254-340)
HOXC10 (Homo sapiens, UniProt Q9NYD6 254-340), sequence (Q9NYD6 254-340): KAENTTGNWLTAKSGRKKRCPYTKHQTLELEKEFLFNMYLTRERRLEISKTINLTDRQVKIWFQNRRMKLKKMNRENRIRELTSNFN

[6] = target: HOXD13 (Homo sapiens, UniProt P35453 263-343, T313R)
HOXD13 (Homo sapiens, UniProt P35453 263-343, T313R), sequence (P35453 263-343 T313R): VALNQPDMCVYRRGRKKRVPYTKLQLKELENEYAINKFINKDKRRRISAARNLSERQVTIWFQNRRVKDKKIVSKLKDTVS

[7] = target: HOXD13 (Homo sapiens, UniProt P35453 263-343, T313A)
HOXD13 (Homo sapiens, UniProt P35453 263-343, T313A), sequence (P35453 263-343 T313A): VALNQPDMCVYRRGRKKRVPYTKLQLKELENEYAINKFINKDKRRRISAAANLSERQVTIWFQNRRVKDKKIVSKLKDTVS

[8] = target: HOXC9 (Homo sapiens, UniProt P31274 178-260, K195R)
HOXC9 (Homo sapiens, UniProt P31274 178-260, K195R), sequence (P31274 178-260 K195R): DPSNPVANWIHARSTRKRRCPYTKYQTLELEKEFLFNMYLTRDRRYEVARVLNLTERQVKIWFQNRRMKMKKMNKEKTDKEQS

[9] = target: HOXC9 (Homo sapiens, UniProt P31274 178-260)
HOXC9 (Homo sapiens, UniProt P31274 178-260), sequence (P31274 178-260): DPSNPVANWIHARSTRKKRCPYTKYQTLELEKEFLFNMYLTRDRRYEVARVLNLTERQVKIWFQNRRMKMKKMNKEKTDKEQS

[10] = target: HOXC9 (Homo sapiens, UniProt P31274 178-260, R193K)
HOXC9 (Homo sapiens, UniProt P31274 178-260, R193K), sequence (P31274 178-260 R193K): as the sequence (P31274 178-260) above, with R16K counted along it

[11] = target: HOXC9 (Homo sapiens, UniProt P31274 178-260, R222W)
HOXC9 (Homo sapiens, UniProt P31274 178-260, R222W), sequence (P31274 178-260 R222W): as the sequence (P31274 178-260) above, with R45W counted along it

HOXC10 (Homo sapiens, UniProt Q9NYD6 254-340, K271E), sequence (Q9NYD6 254-340 K271E): as the sequence (Q9NYD6 254-340) above, with K18E counted along it
HOXB9, sequence (P17482 171-250 T197M): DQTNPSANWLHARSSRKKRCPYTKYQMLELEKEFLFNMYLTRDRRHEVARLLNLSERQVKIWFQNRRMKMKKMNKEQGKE

## ACCAGCTG
[1]
  binding signal: 8.2 upbm affinity estimate (log intensity, higher = more binding, comparable within an allelic series)

## CGGTCCAA
[2]
  binding signal: 7.89 upbm affinity estimate (log intensity, higher = more binding, comparable within an allelic series)

## CGGGCTCC
[3]
  binding signal: 8.02 upbm affinity estimate (log intensity, higher = more binding, comparable within an allelic series)
[1]
  binding signal: 6.97 upbm affinity estimate (log intensity, higher = more binding, comparable within an allelic series)

## GCACTTAA
[1]
  binding signal: 10.9 upbm affinity estimate (log intensity, higher = more binding, comparable within an allelic series)

## CTAATTGC
[1]
  binding signal: 12.7 upbm affinity estimate (log intensity, higher = more binding, comparable within an allelic series)

## CGCCCGAG
[3]
  binding signal: 8.29 upbm affinity estimate (log intensity, higher = more binding, comparable within an allelic series)

## CACGCGTG
[2]
  binding signal: 7.84 upbm affinity estimate (log intensity, higher = more binding, comparable within an allelic series)

## GTACTTAA
[4]
  binding signal: 11.9 upbm affinity estimate (log intensity, higher = more binding, comparable within an allelic series)

## ACCACTTA
[5]
  binding signal: 10.9 upbm affinity estimate (log intensity, higher = more binding, comparable within an allelic series)

## CCTGGGCC
[5]
  binding signal: 10.1 upbm affinity estimate (log intensity, higher = more binding, comparable within an allelic series)
[4]
  binding signal: 9.99 upbm affinity estimate (log intensity, higher = more binding, comparable within an allelic series)

## CGGTCGGC
[2]
  binding signal: 7.99 upbm affinity estimate (log intensity, higher = more binding, comparable within an allelic series)

## CAGCCCGG
[6]
  binding signal: 9.5 upbm affinity estimate (log intensity, higher = more binding, comparable within an allelic series)
[7]
  binding signal: 9.74 upbm affinity estimate (log intensity, higher = more binding, comparable within an allelic series)

## CCCTGGCC
[6]
  binding signal: 9.22 upbm affinity estimate (log intensity, higher = more binding, comparable within an allelic series)
[7]
  binding signal: 9.38 upbm affinity estimate (log intensity, higher = more binding, comparable within an allelic series)

## AGCCCGGG
[8]
  binding signal: 9.48 upbm affinity estimate (log intensity, higher = more binding, comparable within an allelic series)
[9]
  binding signal: 9.82 upbm affinity estimate (log intensity, higher = more binding, comparable within an allelic series)
[10]
  binding signal: 9.63 upbm affinity estimate (log intensity, higher = more binding, comparable within an allelic series)
[11]
  binding signal: 9.71 upbm affinity estimate (log intensity, higher = more binding, comparable within an allelic series)

## CCCCCCGG
[5]
  binding signal: 9.81 upbm affinity estimate (log intensity, higher = more binding, comparable within an allelic series)
[6]
  binding signal: 8.85 upbm affinity estimate (log intensity, higher = more binding, comparable within an allelic series)
[4]
  binding signal: 9.82 upbm affinity estimate (log intensity, higher = more binding, comparable within an allelic series)
[7]
  binding signal: 8.98 upbm affinity estimate (log intensity, higher = more binding, comparable within an allelic series)

## CGGTGGGC
[6]
  binding signal: 9.46 upbm affinity estimate (log intensity, higher = more binding, comparable within an allelic series)
[7]
  binding signal: 9.44 upbm affinity estimate (log intensity, higher = more binding, comparable within an allelic series)
